The panel holds about 83,000 compounds, 20% with a hit somewhere; the sample as a whole holds those more often.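 Method: cells in 96-well plates; compound added at one concentration; 48 h incubation; percent growth measured; values under 10 scored active.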 Values without a mark were called inactive. Activity calls are given as the source filed them.
Key:
Assay in all cases: NCI-60 one-dose screen, 48 h (100 = growth as untreated, 0 = no growth, -100 = all killed)
SK-MEL-2 melanoma = details: 10 µM unless noted
EKVX NSCLC = details: 10 µM
SN12C renal = details: 10 µM unless noted
UO-31 renal = details: 10 µM unless noted
TK-10 renal = details: 10 µM unless noted
ACHN renal = details: 10 µM unless noted
CAKI-1 renal = details: 10 µM unless noted
A498 renal = details: 10 µM unless noted
CCRF-CEM leukemia = details: 10 µM
MOLT-4 leukemia = details: 10 µM unless noted
SR leukemia = details: 10 µM unless noted
RPMI-8226 leukemia = details: 10 µM unless noted
OVCAR-8 ovarian = details: 10 µM unless noted
OVCAR-5 ovarian = details: 10 µM unless noted
OVCAR-4 ovarian = details: 10 µM unless noted
SK-OV-3 ovarian = details: 10 µM unless noted
IGROV1 ovarian = details: 10 µM unless noted
OVCAR-3 ovarian = details: 10 µM unless noted
HS 578T breast = details: 10 µM unless noted
NCI/ADR-RES ovarian = details: 10 µM unless noted

| Structure (SMILES) | growth (SK-MEL-2 melanoma) | growth (EKVX NSCLC) [%] | growth (SN12C renal) [%] | growth (UO-31 renal) [%] | growth (TK-10 renal) [%] | growth (ACHN renal) [%] | growth (CAKI-1 renal) [%] | growth (A498 renal) [%] | growth (CCRF-CEM leukemia) | growth (MOLT-4 leukemia) | growth (SR leukemia) | growth (RPMI-8226 leukemia) | growth (OVCAR-8 ovarian) [%] | growth (OVCAR-5 ovarian) [%] | growth (OVCAR-4 ovarian) [%] | growth (SK-OV-3 ovarian) [%] | growth (IGROV1 ovarian) | growth (OVCAR-3 ovarian) [%] | growth (HS 578T breast) [%] | growth (NCI/ADR-RES ovarian) [%] |
| --- | --- | --- | --- | --- | --- | --- | --- | --- | --- | --- | --- | --- | --- | --- | --- | --- | --- | --- | --- | --- |
| COc1cccc2c1n([O-])c1cccc(OC)c1[n+]2=O | 71.5% | 45.6 | 83.3 | 60.6 | 59.8 | 72.3 | 304 | 106 | 9.03% (active) | 26.3% | 19.8% | 31.8% | 52.8 | 18.2 | 50.2 | 90.8 | -46.3% (active) | 164 | 99 | 61.1 |
| CCC(CCCN1C(=O)c2ccccc2C1=O)Nc1cc(OC)cc2c(C)ccnc12 (stereo not given) | 87% | 84.5 | 97.8 | 115 | 120 | 100 | 75.7 | 60 | 105% | 66.3% | 54.9% | 96% | 98.7 | 99.9 | 73.8 | 100 | 137% | 99.1 | 86.7 | 121 |
| COC(=O)c1ccc2[nH]c(O)c(C(=Nc3ccc(N(C)C(=O)CN4CCN(C)CC4)cc3)c3ccc([N+](=O)[O-])cc3)c2c1 | 43.2% | 88.1 | 27.4 | 65.6 | 72.2 | 54.3 | 19 | 25.9 | 21.2% | 8.41% (active) | 5.48% (active) | 31% | 37 | 94.3 | 46.9 | 22.5 | 19.1% | 53.6 | 27.6 | 104 |
| COc1nc(OC)nc(-c2cc(-c3cc(OC)c(OC)c(OC)c3)no2)n1 | 108% | 103 | 94.6 | 71.3 | 101 | 108 | 96.1 | 82.5 | 91.3% | 92.6% | 95.6% | 90.4% | 98.3 | 115 | 106 | 116 | 121% | 116 | 95.2 | 98.9 |
| CC(=O)Nc1nc(C)c(C(=O)NN)s1 | 24.7% | 143 | 95.2 | 86.1 | 203 | 93.6 | 125 | 106 | 94.9% | 111% | 107% | 120% | 111 | 100 | 118 | 102 | 95% | 104 | 86 | 98.6 |
| CCCCCCCCCCCCc1ccc([N+](CC)(CC)CC)cc1 | 42.7% | 41 | 33.5 | 78.7 | 67.1 | 85 | 88.7 | 60 | 33% | 51.9% | 32.4% | 6.37% (active) | 31.7 | 92.3 | 21.6 | 73.2 | 48.1% | 23.2 | 65.4 | 103 |
| CC(=O)Nc1nc(C)c(C(=O)N/N=C/N2CCCCC2)s1 | 15.3% | 112 | 106 | 98.7 | 144 | 116 | 132 | 119 | 94.6% | 130% | 104% | 124% | 103 | 103 | 121 | 103 | 9.23% (active) | 128 | 107 | 104 |
| CC(=O)Nc1nc(C)c(C(=O)N/N=C/c2cccs2)s1 | 19.3% | 107 | 92.6 | 79.8 | 144 | 95.9 | 111 | 92.4 | 84.6% | 84.1% | 81.4% | 61.9% | 112 | 99 | 112 | 87.7 | -4.95% (active) | 121 | 85.5 | 99.2 |
| CCCCCSc1ccc2nc(NC(=O)OCCC)sc2c1 | 51.7% | 34.2 | 57.4 | 51.8 | 70.1 | 42.8 | 32.4 | 11.2 | 20.3% | 30.7% | 34.2% | 29.6% | 65.8 | 86.3 | 35.1 | 41.9 | 55.4% | 13.3 | 23.9 | 22.7 |
| CCOC(=O)C1=C(c2ccccc2)NC(=O)NC1CN1C(=O)c2ccccc2C1=O (stereo not given) | 101% | 130 | 107 | 102 | 111 | 111 | 105 | 118 | 54.4% | 2.02% (active) | -32.9% (active) | 97.9% | 111 | 100 | 107 | 113 | 98.4% | 111 | 105 | 103 |
| COc1cc2ncnc(-n3ncc4cc(NC(=O)Nc5ccc(Cl)c(C)c5)ccc43)c2cc1OC | 92.5% | 97.7 | 98.8 | 100 | 95.9 | 103 | 92.7 | 101 | 102% | 84% | 71.5% | 96.8% | 110 | 109 | 98.3 | 119 | 96.2% | 107 | 75.9 | 98.7 |
| CCOC(=O)c1cc(-c2ccc(OC)cc2)[nH]c1NNC(=O)CCOC | 103% | 101 | 107 | 77 | 63.7 | 107 | 88.8 | 77.8 | 57.8% | 58.1% | 87.7% | 98.2% | 106 | 100 | 113 | 105 | 2.76% (active) | 82.5 | 104 | 125 |
| COC(=O)c1ccc2[nH]c(O)c(C(=Nc3ccc(N(C)C(=O)CN4CCN(C)CC4)cc3)c3ccc(N)cc3)c2c1 | 93.1% | 95.5 | 50.4 | 75.6 | 76.4 | 94.7 | 63.9 | 92.7 | 60.4% | 52.3% | 3.76% (active) | 84% | 116 | 77.8 | 73.7 | 85.6 | 46.6% | 96.2 | 45.2 | 113 |
| O=S(=O)(O)c1ccc2c(c1)Sc1cc(S(=O)(=O)O)ccc1O2 | 107% | 90.1 | 95.8 | 97 | 107 | 112 | 105 | 96.6 | 107% | 115% | 107% | 101% | 104 | 92.1 | 110 | 107 | 112% | 122 | 110 | 104 |
| CC(=O)c1cc(Nc2cc(C)nc(N)n2)cc(C(C)=O)c1 | 100% | 101 | 94.1 | 92.7 | 94.8 | 102 | 87 | 91.7 | 86.9% | 91.2% | 35.8% | 100% | 98.8 | 91.6 | 108 | 116 | 91.7% | 112 | 94.6 | 94 |
| CCOC(=O)c1sc(NS(=O)(=O)c2ccccc2)nc1C | 2.52% (active) | 116 | 100 | 87 | 163 | 123 | 124 | 114 | 103% | 75.6% | 102% | 120% | 114 | 107 | 111 | 106 | 6.87% (active) | 133 | 111 | 114 |
